17 compounds from ChEMBL document CHEMBL1961873, “Compounds: GSK PKIS; Assays: Nanosyn kinase panel” (2012) can be followed below.
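Also: each value is the mean of the inhibition measurements.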

The target of the assay is T1, Tyrosine-protein kinase Tec (Homo sapiens) (UniProt P42680).
T1 sequence (whole entry): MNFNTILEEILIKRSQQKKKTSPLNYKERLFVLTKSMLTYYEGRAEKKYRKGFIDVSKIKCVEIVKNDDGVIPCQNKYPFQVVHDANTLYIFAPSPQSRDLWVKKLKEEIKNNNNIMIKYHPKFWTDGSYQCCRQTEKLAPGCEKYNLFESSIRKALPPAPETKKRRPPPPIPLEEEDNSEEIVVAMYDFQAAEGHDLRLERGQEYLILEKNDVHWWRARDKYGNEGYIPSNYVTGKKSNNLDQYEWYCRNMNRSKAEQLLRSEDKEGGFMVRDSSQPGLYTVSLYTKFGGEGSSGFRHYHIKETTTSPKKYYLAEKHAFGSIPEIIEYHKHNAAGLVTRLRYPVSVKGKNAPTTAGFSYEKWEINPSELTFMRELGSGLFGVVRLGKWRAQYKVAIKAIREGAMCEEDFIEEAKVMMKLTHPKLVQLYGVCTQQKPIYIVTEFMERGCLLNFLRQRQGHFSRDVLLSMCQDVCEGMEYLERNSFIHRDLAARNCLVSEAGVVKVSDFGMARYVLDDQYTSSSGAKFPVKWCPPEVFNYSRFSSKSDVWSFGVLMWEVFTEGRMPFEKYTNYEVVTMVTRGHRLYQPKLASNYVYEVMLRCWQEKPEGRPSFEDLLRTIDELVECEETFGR
As to conditions: at 1 µM.
As a reminder, the inhibition is the relative decrease from the control value, in per cent. In the case of `COc1cc2ncnc(Nc3ccc4c(cnn4Cc4ccccc4)c3)c2cc1OC`, the inhibition came to 17.7%.
The figure for `COc1cc(Nc2nccc(-c3cnn4ncccc34)n2)cc(OC)c1` is 42.9%; for `ON=C1CCc2cc(-c3nc(C4CCNCC4)[nH]c3-c3ccncc3)ccc21` it is 2.88%.
`COc1cc2ncnc(Nc3ccc(C)c(O)c3)c2cc1OC`: the inhibition is 36.6%.
Turning to `O=S(=O)(CCOCc1ccc(-c2ccc3ncnc(Nc4ccc(OCc5cccc(F)c5)c(Cl)c4)c3c2)o1)c1ccccc1`, the inhibition was 0.9%.
The compound `FC(F)(F)c1ccc(-c2nn3ncccc3c2-c2ccnc(Nc3ccc4c(c3)OCCO4)n2)cc1` displayed an inhibition of 5.21%.
To `O=C(Nc1ccc(Oc2ccc3[nH]c(NC(=O)c4ccco4)nc3c2)cc1)Nc1cc(C(F)(F)F)ccc1F` belongs 0.35%; to `NC(=O)c1sc(-n2cnc3ccccc32)cc1OCc1ccccc1Br`, 4.76%; to `CCCN1CCCC(c2ccc(Nc3nc(Nc4cc(F)ccc4C(N)=O)c4cc[nH]c4n3)c(OC)c2)C1` (configuration not stated), 9.82%.
`COc1ccc2ncnc(Nc3ccc(OCc4ccccc4)cc3)c2c1`: the inhibition was 4.49%.
Take `CCn1c(-c2nonc2N)nc2c(C#CC(C)(C)O)nc(OCCNC)cc21`: the inhibition worked out at 3.22%.
As for `NS(=O)(=O)c1ccc(-c2cc3ccncc3cc2OCc2ccccc2)cc1`, the inhibition was found to be 4.44%.
Compound `COC(=O)c1ccc2c(c1)C(=Cc1cc(Br)c(O)c(Br)c1)C(=O)N2` gave an inhibition of 7.75%.
In turn, `Nc1nccc(C#Cc2cncnc2Nc2ccc(OCc3cccc(F)c3)c(Cl)c2)n1` gave an inhibition of 13.6%.
With `Cc1ccc2c(-c3ccnc(Nc4ccc5c(c4)OCCO5)n3)c(-c3ccc(C(F)(F)F)cc3)nn2n1`, the inhibition was determined as 3.34%.
For the compound `Nc1nccc(-c2c(-c3ccc(F)cc3)ncn2CCCN2CCOCC2)n1`, the inhibition was 3.98%.
The compound `COc1cc(/C=N/Nc2ncnc3c2cnn3C(C)C)ccc1O` gave an inhibition of 13.6%.
